Results on 38 sequences are retold here after the OligoGym collection.
Further: reference of the scale not given here.

One experiment addresses CD40. The experiment in a line: pooled miR-30 sensor sort-seq; sequence = guide strand. Particulars: shRNA.
As for TGACTGTTTATTAGGTACTGTT, the sensor-assay potency score (higher = more potent) was -0.925.

Consider TACAGTGCCAGCCTTCTTCACA, for which the sensor-assay potency score (higher = more potent) is -1.17.

Turning to TTGGCATCCATGTAAAGTCTCC, the sensor-assay potency score (higher = more potent) is -0.501.

The sequence TTCCGTTTCAGTGAACTCTGTG had a sensor-assay potency score (higher = more potent) of 0.749.

TTTCAGTGAACTCTGTGCAGTC: the sensor-assay potency score (higher = more potent) was 0.172.

As to TTCTTCACAGGTGCAGATGGTG, the sensor-assay potency score (higher = more potent) was -0.762.

Sequence TTTTTCTCTGCATGCAGTGGGT gave a sensor-assay potency score (higher = more potent) of -0.914.

AAGAACAGCACTGACTGTTTAT: the sensor-assay potency score (higher = more potent) is -1.08.

Sequence TTCTGAGGTGCCCTTCTGCTGG showed a sensor-assay potency score (higher = more potent) of -1.42.

In turn, TATTAGGTACTGTTTTTCTCTG gave a sensor-assay potency score (higher = more potent) of -0.885.

The sequence TTTGATAAAGACCAGCACCAAG returned a sensor-assay potency score (higher = more potent) of -1.36.

With TCTCCTGCACTGGAGCAGCAGT, the sensor-assay potency score (higher = more potent) was -1.54.

ACAAAGAACAGCACTGACTGTT returned a sensor-assay potency score (higher = more potent) of 0.0373.

On to TTGGTCTCACAGCTTGTCCAAG, for which the sensor-assay potency score (higher = more potent) is -1.27.

In turn, TTTTCTCTGCATGCAGTGGGTG registered a sensor-assay potency score (higher = more potent) of -0.932.

TGTAGCAATCTGCTTGACCCCA yielded a sensor-assay potency score (higher = more potent) of -0.6.

TCCGTTTCAGTGAACTCTGTGC yielded a sensor-assay potency score (higher = more potent) of -0.4.

On to AACCCCTGTAGCAATCTGCTTG, for which the sensor-assay potency score (higher = more potent) was -0.675.

TAGCAATCTGCTTGACCCCAAA gave a sensor-assay potency score (higher = more potent) of -1.28.

TGGTTCTGGATGGACAGCGGTC displayed a sensor-assay potency score (higher = more potent) of -1.56.

Turning to TCACTCACCAGTTTCTGTCCTG, the sensor-assay potency score (higher = more potent) worked out at 0.175.

For the sequence ATTAGGTACTGTTTTTCTCTGC, the sensor-assay potency score (higher = more potent) is -0.104.

Sequence TATTGGTTGGCTTCTTGGCCAC came in with a sensor-assay potency score (higher = more potent) of -0.723.

Another experiment deals with CD48. The description is as above. Conditions: shRNA.
For TCAATTTTGATGACAGGCTTGG, the sensor-assay potency score (higher = more potent) was found to be 0.186.

The sequence TGTAGTTTACAGACTCGCCAGG yielded a sensor-assay potency score (higher = more potent) of -0.895.

As for TCCCATTCTACAATCTTCTGGT, the sensor-assay potency score (higher = more potent) was -0.143.

The sequence ATGTGTATCTCTATATCTCTGT returned a sensor-assay potency score (higher = more potent) of -0.19.

The sequence TTCAAGCACACTGTTCTGGAGC showed a sensor-assay potency score (higher = more potent) of -0.656.

The sequence TTGTTTGTAGTTCTCAGGCAGG returned a sensor-assay potency score (higher = more potent) of -0.932.

In turn, TTCTATCTTCTCAATTTTGATG yielded a sensor-assay potency score (higher = more potent) of -0.753.

Sequence TACTAGAAAACAACAAAGGGAT returned a sensor-assay potency score (higher = more potent) of -0.0806.

With TTGATCTTCCATTCTTGCTCAT, the sensor-assay potency score (higher = more potent) turned out to be 0.311.

Take TATCACACATGACAGTTTCAAA: the sensor-assay potency score (higher = more potent) was -1.19.

Take TTAGATTTTCTGGAATCCCATT: the sensor-assay potency score (higher = more potent) is -1.01.

For TTGGCAAGTATAACACCTGGAG, the sensor-assay potency score (higher = more potent) was -0.157.

For the sequence TAATGTTGTCACAATTTTGGGT, the sensor-assay potency score (higher = more potent) came to 0.114.

TTCAGAGTCACGTTGCTGCCGG: the sensor-assay potency score (higher = more potent) is -0.426.

As to TGATCTTCCATTCTTGCTCATT, the sensor-assay potency score (higher = more potent) was -1.23.
